Assay results published in ChEMBL document CHEMBL1961873, “Compounds: GSK PKIS; Assays: Nanosyn kinase panel” (2012).

Legend:
[1] = target: Tyrosine-protein kinase Fer (Homo sapiens) (UniProt P16591); details: at 1 µM
[2] = target: Tyrosine-protein kinase Fes/Fps (Homo sapiens) (UniProt P07332); details: at 0.1 µM
[3] = target: Tyrosine-protein kinase Fes/Fps (Homo sapiens) (UniProt P07332); details: at 1 µM
[4] = target: Fibroblast growth factor receptor 1 (Homo sapiens) (UniProt P11362); details: at 0.1 µM
Sequence of Fibroblast growth factor receptor 1 (Homo sapiens) (P11362 22-822 limits assumed): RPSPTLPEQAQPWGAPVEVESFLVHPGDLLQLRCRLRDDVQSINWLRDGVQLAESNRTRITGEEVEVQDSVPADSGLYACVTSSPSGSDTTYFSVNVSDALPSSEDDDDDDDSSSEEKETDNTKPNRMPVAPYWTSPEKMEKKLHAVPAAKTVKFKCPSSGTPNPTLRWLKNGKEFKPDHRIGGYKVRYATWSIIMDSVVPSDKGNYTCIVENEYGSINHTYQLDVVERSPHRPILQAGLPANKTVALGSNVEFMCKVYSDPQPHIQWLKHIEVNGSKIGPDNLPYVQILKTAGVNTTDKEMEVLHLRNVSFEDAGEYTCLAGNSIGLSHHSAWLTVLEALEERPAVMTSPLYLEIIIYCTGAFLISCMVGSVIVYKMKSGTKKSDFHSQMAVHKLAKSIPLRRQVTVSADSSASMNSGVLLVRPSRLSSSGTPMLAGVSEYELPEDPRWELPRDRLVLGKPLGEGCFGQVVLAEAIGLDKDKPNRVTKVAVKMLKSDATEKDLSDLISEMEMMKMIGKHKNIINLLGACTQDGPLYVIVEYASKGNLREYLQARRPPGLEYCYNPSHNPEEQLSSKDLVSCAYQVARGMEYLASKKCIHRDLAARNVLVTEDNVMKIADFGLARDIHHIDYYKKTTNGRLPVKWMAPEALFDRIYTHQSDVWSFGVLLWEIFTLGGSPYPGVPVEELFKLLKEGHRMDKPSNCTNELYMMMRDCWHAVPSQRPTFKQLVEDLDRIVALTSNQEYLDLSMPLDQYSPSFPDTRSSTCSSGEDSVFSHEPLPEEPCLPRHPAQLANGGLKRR

[5] = target: Fibroblast growth factor receptor 1 (Homo sapiens) (UniProt P11362); details: at 1 µM
[6] = target: Fibroblast growth factor receptor 2 (Homo sapiens) (UniProt P21802); details: at 0.1 µM
Sequence of Fibroblast growth factor receptor 2 (Homo sapiens) (P21802 22-821 limits assumed): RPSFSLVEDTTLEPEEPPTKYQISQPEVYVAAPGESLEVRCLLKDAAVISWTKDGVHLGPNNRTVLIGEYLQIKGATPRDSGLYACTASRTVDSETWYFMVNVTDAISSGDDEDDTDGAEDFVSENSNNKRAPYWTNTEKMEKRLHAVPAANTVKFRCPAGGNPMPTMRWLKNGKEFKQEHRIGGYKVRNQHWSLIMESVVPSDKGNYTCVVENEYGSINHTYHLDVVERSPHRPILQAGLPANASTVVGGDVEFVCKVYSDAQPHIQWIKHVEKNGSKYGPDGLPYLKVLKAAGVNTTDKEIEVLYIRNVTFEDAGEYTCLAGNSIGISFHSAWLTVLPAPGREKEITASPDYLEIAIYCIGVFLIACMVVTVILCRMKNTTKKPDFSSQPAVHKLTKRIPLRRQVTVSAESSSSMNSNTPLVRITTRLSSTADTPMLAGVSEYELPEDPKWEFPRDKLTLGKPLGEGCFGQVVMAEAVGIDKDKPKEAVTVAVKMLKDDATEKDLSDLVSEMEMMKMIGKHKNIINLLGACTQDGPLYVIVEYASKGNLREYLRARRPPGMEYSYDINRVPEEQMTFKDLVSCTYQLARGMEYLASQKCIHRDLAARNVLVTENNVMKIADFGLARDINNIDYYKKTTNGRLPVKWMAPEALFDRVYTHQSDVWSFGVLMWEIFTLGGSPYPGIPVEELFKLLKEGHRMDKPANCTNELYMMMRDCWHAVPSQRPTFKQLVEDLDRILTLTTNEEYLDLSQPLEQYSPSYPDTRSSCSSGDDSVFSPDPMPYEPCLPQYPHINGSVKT

[7] = target: Fibroblast growth factor receptor 2 (Homo sapiens) (UniProt P21802); details: at 1 µM
[8] = target: Fibroblast growth factor receptor 3 (Homo sapiens) (UniProt P22607); details: at 0.1 µM
Sequence of Fibroblast growth factor receptor 3 (Homo sapiens) (P22607 23-806 limits assumed): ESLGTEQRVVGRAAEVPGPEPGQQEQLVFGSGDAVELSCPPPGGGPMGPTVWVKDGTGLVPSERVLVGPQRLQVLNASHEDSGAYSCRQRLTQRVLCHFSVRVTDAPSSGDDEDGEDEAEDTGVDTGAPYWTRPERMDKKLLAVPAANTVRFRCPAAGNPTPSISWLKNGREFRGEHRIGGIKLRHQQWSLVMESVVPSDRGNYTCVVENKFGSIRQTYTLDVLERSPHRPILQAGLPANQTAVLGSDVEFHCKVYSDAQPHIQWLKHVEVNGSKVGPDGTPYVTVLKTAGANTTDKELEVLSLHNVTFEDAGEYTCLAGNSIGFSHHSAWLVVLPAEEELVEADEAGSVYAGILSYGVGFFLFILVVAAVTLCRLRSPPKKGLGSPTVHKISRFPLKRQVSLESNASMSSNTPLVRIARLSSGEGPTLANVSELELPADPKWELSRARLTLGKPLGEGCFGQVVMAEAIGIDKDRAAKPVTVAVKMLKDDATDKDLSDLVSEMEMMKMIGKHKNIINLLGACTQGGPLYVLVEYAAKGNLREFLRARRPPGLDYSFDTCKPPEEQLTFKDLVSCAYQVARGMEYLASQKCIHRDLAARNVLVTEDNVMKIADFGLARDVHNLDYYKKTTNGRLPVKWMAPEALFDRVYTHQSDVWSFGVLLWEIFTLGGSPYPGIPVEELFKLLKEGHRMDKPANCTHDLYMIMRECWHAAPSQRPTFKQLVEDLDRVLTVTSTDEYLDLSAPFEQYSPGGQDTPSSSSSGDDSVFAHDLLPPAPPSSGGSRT

[9] = target: Fibroblast growth factor receptor 3 (Homo sapiens) (UniProt P22607); details: at 1 µM
[10] = target: Fibroblast growth factor receptor 4 (Homo sapiens) (UniProt P22455); details: at 0.1 µM;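 also: values are mean percent inhibition of FGFR4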
Sequence of Fibroblast growth factor receptor 4 (Homo sapiens) (P22455 22-802 limits assumed): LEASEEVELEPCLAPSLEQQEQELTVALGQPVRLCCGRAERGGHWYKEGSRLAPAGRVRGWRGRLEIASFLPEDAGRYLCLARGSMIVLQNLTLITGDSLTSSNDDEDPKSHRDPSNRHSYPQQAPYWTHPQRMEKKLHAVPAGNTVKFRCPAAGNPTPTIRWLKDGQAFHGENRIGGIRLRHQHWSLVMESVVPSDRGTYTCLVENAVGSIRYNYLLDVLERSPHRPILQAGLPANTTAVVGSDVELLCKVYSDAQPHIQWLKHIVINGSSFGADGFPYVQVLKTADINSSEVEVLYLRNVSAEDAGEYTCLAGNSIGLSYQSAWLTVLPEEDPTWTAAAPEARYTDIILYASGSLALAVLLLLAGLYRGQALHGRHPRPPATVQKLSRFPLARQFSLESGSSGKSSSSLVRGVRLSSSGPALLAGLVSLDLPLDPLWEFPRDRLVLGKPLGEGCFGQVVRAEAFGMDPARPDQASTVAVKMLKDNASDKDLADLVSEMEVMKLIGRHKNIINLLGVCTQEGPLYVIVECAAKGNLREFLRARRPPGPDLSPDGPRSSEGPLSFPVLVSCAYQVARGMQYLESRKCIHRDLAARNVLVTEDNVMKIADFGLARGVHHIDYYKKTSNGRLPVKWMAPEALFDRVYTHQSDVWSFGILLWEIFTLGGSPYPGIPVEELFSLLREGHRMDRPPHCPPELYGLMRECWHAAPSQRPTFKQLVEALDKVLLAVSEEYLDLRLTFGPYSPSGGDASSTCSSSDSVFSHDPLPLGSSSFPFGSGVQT

Sequence of Tyrosine-protein kinase Fes/Fps (Homo sapiens) (P07332 whole entry): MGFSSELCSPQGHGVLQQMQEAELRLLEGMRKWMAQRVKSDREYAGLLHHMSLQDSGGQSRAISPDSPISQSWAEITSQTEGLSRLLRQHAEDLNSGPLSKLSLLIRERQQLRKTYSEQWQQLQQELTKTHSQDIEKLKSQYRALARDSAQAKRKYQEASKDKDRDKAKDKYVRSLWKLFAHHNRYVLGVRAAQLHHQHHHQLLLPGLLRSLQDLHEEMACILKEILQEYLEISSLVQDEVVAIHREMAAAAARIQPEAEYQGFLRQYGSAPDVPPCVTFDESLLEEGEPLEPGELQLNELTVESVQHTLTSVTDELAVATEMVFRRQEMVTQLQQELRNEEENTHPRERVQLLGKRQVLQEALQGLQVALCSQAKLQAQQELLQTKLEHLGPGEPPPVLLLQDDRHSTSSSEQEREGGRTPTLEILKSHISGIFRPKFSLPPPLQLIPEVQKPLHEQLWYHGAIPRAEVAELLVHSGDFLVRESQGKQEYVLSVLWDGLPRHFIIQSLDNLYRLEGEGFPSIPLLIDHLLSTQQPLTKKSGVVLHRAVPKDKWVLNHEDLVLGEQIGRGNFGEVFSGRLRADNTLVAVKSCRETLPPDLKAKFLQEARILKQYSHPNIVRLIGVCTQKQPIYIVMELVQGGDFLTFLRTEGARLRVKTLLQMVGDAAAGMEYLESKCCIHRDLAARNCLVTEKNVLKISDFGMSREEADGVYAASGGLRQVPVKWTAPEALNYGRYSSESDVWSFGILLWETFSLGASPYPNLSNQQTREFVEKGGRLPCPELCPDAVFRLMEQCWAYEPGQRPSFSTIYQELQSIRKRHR
Sequence of Tyrosine-protein kinase Fer (Homo sapiens) (P16591 whole entry, looked up): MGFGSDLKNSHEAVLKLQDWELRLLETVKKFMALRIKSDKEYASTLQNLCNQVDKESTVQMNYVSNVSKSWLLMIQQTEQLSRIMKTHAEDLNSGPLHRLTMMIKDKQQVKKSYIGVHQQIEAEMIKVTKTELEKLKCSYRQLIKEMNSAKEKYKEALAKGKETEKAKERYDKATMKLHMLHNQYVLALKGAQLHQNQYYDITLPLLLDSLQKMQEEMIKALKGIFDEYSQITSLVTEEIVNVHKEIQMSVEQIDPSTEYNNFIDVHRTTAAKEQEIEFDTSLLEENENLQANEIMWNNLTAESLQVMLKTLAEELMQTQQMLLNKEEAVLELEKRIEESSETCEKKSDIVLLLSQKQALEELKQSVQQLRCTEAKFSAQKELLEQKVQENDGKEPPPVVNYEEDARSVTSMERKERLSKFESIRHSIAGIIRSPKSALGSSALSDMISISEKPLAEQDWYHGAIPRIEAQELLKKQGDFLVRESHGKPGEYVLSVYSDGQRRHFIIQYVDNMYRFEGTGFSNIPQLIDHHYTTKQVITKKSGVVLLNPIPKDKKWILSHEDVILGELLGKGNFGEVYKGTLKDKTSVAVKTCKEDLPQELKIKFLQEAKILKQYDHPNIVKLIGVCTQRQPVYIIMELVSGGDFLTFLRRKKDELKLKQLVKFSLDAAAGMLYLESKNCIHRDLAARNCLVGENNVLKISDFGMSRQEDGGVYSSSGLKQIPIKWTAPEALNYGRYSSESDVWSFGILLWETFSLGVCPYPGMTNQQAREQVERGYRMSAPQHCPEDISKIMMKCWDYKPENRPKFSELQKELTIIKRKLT

SMILES	inhibition [1]	inhibition [2]	inhibition [3]	inhibition [4]	inhibition [5]	inhibition [6]	inhibition [7]	inhibition [8]	inhibition [9]	inhibition [10]
Nc1nc(-c2ccc(F)cc2)c(-c2ccc3ncccc3n2)s1	11.1%	3.07%	4.26%	4.21%	4.14%	4.62%	11.8%	8.15%	11.4%	1.96%
COc1cc(Nc2nccc(Nc3ccc4c(C)n[nH]c4c3)n2)cc(OC)c1OC	36.1%	3.05%	10.6%	5.2%	24.8%	7.33%	39.8%	8.22%	30.5%	2.39%
c1cc(-c2cnn3nc(N4CCOCC4)ccc23)nc(NC2CC2)n1	1.58%	3.42%	4.53%	8.29%	9.37%	4.74%	11.4%	6.59%	10.9%	1.73%
CCNC(=O)O[C@H]1CN[C@H](C#Cc2cc3ncnc(Nc4ccc(OCc5cccc(F)c5)c(Cl)c4)c3s2)C1	-0.34%	2.67%	3.23%	3.91%	4.51%	2.71%	4.31%	4.87%	4.14%	1.14%
CC(=O)NCc1cccc(C#Cc2cncnc2Nc2ccc(OCc3cccc(F)c3)c(Cl)c2)c1	0.86%	0.32%	0.52%	-0.81%	-0.46%	-2.84%	-0.08%	0.88%	0.49%	0.41%
[O-][S+]1CCN(Cc2ccc(-c3ccc4ncnc(Nc5ccc(OCc6cccc(F)c6)c(Cl)c5)c4c3)o2)CC1	4.93%	5%	4.91%	3.95%	9.17%	7.74%	9.73%	8.06%	7.32%	5.9%
Nc1nc(-c2cccc(Cl)c2)c(-c2ccc3ncccc3n2)s1	3.32%	3.08%	4.47%	3.71%	7.27%	5.51%	7.42%	4.38%	8.26%	-1.18%
CCCN1CCC(c2ccc(Nc3nc(Nc4cc(F)ccc4C(N)=O)c4cc[nH]c4n3)c(OC)c2)CC1	82.4%	62.5%	80.5%	2.31%	2.41%	3.25%	6.48%	3.99%	1.74%	-5.38%
COc1ccc(-c2cc(-c3c[nH]nc3-c3ccccn3)ccn2)cc1	7.83%	3.39%	3.93%	1.12%	-0.51%	1.91%	4.55%	8.17%	5.23%	-2.23%
CCn1cc(-c2ccnc3[nH]ccc23)c(-c2cccc(NC(=O)Nc3ccc(OCc4ccccc4)cc3)c2)n1	5.87%	0.81%	2.87%	-0.96%	-2.55%	-0.49%	0.34%	-0.88%	0.39%	-0.55%
CCn1c(-c2nonc2N)nc2c(C#CC(C)(C)O)nc(OC[C@H](N)c3ccccc3)cc21	7.41%	4.38%	7.88%	4.14%	2.91%	4.95%	4.18%	9.04%	3.32%	3.89%
COc1ccc(-c2oc3ncnc(N)c3c2-c2ccc(NC(=O)Nc3cc(C(F)(F)F)ccc3F)cc2)cc1	64.5%	3.91%	17.1%	10.1%	66%	31.2%	75.9%	10%	63.8%	5.68%
CC(C)COC(=O)c1ccc2c(c1)/C(=C/Nc1ccc(S(N)(=O)=O)cc1)C(=O)N2	11.1%	-0.89%	-0.27%	0.13%	4.86%	-0.6%	17.3%	0.1%	10.8%	4.93%
N#Cc1c(NC(=O)c2ccc(F)cc2)sc2c1CCCC2	0.95%	0.56%	1.22%	1.48%	2.08%	1.6%	3.48%	1.58%	2.77%	0.23%
COc1ccc(-c2nn3ncccc3c2-c2ccnc(Nc3ccc4c(c3)OCCO4)n2)cc1	11.8%	4.35%	7.51%	-2.89%	11.2%	3.13%	22.1%	3.94%	12.6%	1.59%
Fc1ccc(-c2nn3ncccc3c2-c2ccnc(Nc3ccc4c(c3)OCCO4)n2)cc1	13.8%	3.45%	6.43%	4.68%	15.9%	5.02%	23.5%	4.66%	13.5%	-2%
CCn1c(-c2nonc2N)nc2ccccc21	8.61%	3.26%	2.57%	2.08%	2.29%	0.75%	4.22%	2.45%	2.35%	0.05%

SMILES	inhibition [1]	inhibition [2]	inhibition [3]	inhibition [4]	inhibition [5]	inhibition [6]	inhibition [7]	inhibition [8]	inhibition [9]	inhibition [10]
CCn1c(-c2nonc2N)nc2c(C#CC(C)(C)O)ncc(OC3CCNCC3)c21	3.91%	2.9%	5.88%	1.54%	-4.66%	9.23%	11.4%	7.92%	2.73%	6.43%
O=C(O[C@H]1CN[C@H](C#Cc2cc3ncnc(Nc4ccc(Cc5ccccc5)cc4)c3s2)C1)N1CCOCC1	-0.65%	1.87%	1.71%	1.97%	2.47%	2.52%	1.51%	1.73%	0.73%	4.79%
CNC(=O)c1cc(-c2ccc(F)cc2)cc(-c2ccc(S(=O)(=O)N3CCCC3)cc2)c1N	2.21%	2.25%	1.64%	3.72%	5.1%	9.77%	5.71%	4.56%	3.99%	2.78%
CCN1CCC(CC(=O)Nc2n[nH]c3nnc(-c4cccc(F)c4F)cc23)CC1	1.74%	2.37%	2.12%	0.21%	0.41%	0.64%	3.38%	-1.19%	1.89%	0.88%
O=C(Nc1n[nH]c2cc(-c3ccc(F)cc3)ccc12)C1CC1	1.55%	1.98%	2.43%	3.72%	5.84%	1.37%	3.08%	4.83%	3.2%	-1.21%
COC(=O)c1sc(-n2cnc3cc(OC)c(OC)cc32)cc1OCc1ccccc1C(F)(F)F	4.19%	3.47%	3.74%	3.22%	12.9%	3.5%	23%	6.13%	13.9%	-3.87%
COc1cccc(-n2ncc3c(N/N=C/c4ccc(F)cc4)ncnc32)c1	4.95%	2.58%	3.42%	2.86%	-0.23%	6.26%	8.02%	6.59%	6.78%	-0.12%
Cc1ccc2c(-c3ccnc(Nc4ccccc4)n3)c(-c3ccc(F)cc3)nn2n1	8.06%	2.61%	5.64%	9.59%	10.9%	7.81%	13%	6.27%	8.54%	1.19%
CCOc1ccc2c(-c3ccnc(Nc4cccc(C(F)(F)F)c4)n3)cnn2n1	7.63%	2.3%	2.59%	2.54%	7.08%	3.04%	7.12%	2.18%	5.74%	-0.43%
COC(=O)Nc1nc2ccc(Oc3ccc(NC(=O)Nc4cccc(Cl)c4)cc3)cc2[nH]1	2.41%	1.11%	0.57%	2.31%	9.33%	2.67%	2.53%	2.97%	2.72%	0.5%
NS(=O)(=O)c1ccc(Nc2ncc(-c3ccccc3)o2)cc1	4.95%	2.8%	4.88%	6.58%	8.69%	7.74%	16.1%	7.08%	11.2%	2.06%
COc1cc2c(cc1Nc1nc(Nc3ccsc3C(N)=O)c3cc[nH]c3n1)N(C(=O)CN(C)C)CCC2(C)C	94.8%	76.5%	79.4%	7.38%	4.2%	5.74%	13.5%	9.36%	7.81%	-6.03%
NC(=O)c1sc(-n2cnc3ccc(C(F)(F)F)cc32)cc1OCc1ccccc1Br	2.2%	1.79%	2.43%	4.99%	5.11%	4.53%	4.28%	5.08%	3.54%	4.08%
CCN(CC)S(=O)(=O)c1ccc(OC)c(Nc2ncc(-c3ccccc3)o2)c1	4.52%	0.12%	-0.42%	0.18%	23.7%	15%	54.6%	18.4%	59.5%	2.44%
Nc1ncc(-c2cccc(S(N)(=O)=O)c2)c2scc(-c3ccc(F)c(Cl)c3)c12	30%	4%	7.1%	2.01%	16.1%	8.86%	32.8%	6.12%	23.3%	2.27%
COc1ccc2[nH]c3c4[nH]c5ccc(OC)cc5c4c4c(c3c2c1)C(=O)NC4=O	67.7%	3.43%	10.4%	1.76%	3.2%	4.75%	16.4%	7.7%	15.2%	2.26%
